# Key:
# Assay in all cases: DAPPL (digital affinity profiling via proximity ligation, sequencing); 10 mM Tris-HCl pH 7.5, 50 mM NaCl, 1 mM DTT, 4% glycerol, room temperature, 30 min; GST-TFs on glutathione beads, 16-mer random dsDNA library, 0.1% formaldehyde crosslink after washing; high values mean tight binding
# [1] = biological target: T1, FLI1 (Homo sapiens, UniProt Q01543 1-452); conditions: protein: recombinant; tags: N-terminal GST; dsDNA, one strand shown
# T1 sequence: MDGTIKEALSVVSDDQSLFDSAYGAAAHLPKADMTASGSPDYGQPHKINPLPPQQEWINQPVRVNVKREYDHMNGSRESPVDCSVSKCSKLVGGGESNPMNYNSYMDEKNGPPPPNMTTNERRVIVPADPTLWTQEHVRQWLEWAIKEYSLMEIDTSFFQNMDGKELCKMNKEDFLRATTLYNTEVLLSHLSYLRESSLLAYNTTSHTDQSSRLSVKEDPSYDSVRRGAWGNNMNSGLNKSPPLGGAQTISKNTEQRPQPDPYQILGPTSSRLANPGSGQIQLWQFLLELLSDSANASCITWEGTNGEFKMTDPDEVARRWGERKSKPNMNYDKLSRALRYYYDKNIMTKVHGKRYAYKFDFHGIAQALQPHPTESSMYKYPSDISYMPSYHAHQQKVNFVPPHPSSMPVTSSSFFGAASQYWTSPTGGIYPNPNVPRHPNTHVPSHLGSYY
# In short: (§1)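 GST fusions of human transcription factors were expressed in yeast and captured with glutathione beads. Once given DNA barcodes and pooled alongside a tag-only sample, they were incubated for 30 min at room temperature with 200 nmole of a random double-stranded 16-mer DNA library in Tris/NaCl/DTT/glycerol buffer, then washed, crosslinked (0.1% formaldehyde), proximity-ligated, PCR-amplified and sequenced on an Illumina NextSeq500. The binding signal of each hexamer is its read frequency for a factor divided by its frequency for the tag-only sample.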
# [2] = biological target: T2, ELK1 (Homo sapiens, UniProt P19419 1-428); conditions: protein: recombinant; tags: N-terminal GST; dsDNA, one strand shown
# T2 sequence: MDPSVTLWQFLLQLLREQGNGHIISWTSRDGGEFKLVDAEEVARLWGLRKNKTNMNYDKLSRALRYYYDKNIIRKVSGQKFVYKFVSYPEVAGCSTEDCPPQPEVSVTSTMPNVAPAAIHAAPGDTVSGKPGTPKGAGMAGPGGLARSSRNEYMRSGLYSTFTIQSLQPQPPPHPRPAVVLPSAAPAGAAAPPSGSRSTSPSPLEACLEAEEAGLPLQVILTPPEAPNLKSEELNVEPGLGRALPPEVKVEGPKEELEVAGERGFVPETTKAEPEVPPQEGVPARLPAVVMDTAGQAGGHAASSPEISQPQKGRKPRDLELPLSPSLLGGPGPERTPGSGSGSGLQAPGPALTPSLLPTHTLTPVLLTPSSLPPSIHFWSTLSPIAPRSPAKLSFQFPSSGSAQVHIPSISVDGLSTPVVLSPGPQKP
# In short: as §1
# [3] = biological target: T3, GABPA (Homo sapiens, UniProt Q06546 1-454); conditions: protein: recombinant; tags: N-terminal GST; dsDNA, one strand shown
# T3 sequence: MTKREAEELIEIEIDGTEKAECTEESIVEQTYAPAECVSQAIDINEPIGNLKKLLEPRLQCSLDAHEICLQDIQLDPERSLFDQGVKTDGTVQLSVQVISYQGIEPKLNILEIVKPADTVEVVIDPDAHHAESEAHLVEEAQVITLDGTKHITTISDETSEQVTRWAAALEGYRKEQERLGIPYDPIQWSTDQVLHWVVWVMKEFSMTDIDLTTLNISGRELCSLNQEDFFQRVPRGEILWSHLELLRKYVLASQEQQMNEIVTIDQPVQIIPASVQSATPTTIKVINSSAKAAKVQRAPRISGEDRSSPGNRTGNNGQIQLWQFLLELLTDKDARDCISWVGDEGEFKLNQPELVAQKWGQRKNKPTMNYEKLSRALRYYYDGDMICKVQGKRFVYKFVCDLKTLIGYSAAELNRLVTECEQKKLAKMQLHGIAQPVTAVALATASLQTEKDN
# In short: as §1
# [4] = biological target: T4, ERG (Homo sapiens, UniProt P11308 1-479); conditions: protein: recombinant; tags: N-terminal GST; dsDNA, one strand shown
# T4 sequence: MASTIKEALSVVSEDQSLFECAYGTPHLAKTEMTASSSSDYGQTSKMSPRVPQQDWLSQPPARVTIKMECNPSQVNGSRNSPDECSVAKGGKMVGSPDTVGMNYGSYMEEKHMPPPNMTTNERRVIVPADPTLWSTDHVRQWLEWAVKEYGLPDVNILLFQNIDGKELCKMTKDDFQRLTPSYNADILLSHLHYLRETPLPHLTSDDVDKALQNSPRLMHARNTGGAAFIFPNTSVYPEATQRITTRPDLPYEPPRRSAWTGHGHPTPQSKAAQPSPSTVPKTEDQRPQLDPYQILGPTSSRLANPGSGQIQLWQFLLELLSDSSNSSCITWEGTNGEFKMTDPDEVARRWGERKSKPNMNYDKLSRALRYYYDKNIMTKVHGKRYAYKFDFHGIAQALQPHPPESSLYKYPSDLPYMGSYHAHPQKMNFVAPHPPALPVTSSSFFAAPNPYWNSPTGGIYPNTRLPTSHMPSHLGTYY
# In short: as §1
# [5] = biological target: ELF1 (Homo sapiens, UniProt P32519 1-619); conditions: protein: recombinant; tags: N-terminal GST; dsDNA, one strand shown
# In short: as §1
# [6] = biological target: T5, EHF (Homo sapiens, UniProt Q9NZC4 1-300); conditions: protein: recombinant; tags: N-terminal GST; dsDNA, one strand shown
# T5 sequence: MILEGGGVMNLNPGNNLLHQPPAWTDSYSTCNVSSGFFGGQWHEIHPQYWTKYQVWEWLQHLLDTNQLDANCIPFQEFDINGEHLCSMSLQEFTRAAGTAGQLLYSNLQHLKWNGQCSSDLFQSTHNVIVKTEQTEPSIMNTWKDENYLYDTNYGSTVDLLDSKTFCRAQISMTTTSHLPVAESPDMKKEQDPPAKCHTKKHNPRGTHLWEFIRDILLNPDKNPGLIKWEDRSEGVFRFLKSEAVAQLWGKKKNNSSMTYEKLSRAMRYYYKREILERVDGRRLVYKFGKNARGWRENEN
# In short: as §1
# [7] = biological target: SPI1 (Homo sapiens, UniProt P17947 1-270); conditions: protein: recombinant; tags: N-terminal GST; dsDNA, one strand shown
# In short: as §1
# [8] = biological target: SPIB (Homo sapiens, UniProt Q01892 1-262); conditions: protein: recombinant; tags: N-terminal GST; dsDNA, one strand shown
# In short: as §1
# [9] = biological target: T6, ELK3 (Homo sapiens, UniProt P41970 1-407); conditions: protein: recombinant; tags: N-terminal GST; dsDNA, one strand shown
# T6 sequence: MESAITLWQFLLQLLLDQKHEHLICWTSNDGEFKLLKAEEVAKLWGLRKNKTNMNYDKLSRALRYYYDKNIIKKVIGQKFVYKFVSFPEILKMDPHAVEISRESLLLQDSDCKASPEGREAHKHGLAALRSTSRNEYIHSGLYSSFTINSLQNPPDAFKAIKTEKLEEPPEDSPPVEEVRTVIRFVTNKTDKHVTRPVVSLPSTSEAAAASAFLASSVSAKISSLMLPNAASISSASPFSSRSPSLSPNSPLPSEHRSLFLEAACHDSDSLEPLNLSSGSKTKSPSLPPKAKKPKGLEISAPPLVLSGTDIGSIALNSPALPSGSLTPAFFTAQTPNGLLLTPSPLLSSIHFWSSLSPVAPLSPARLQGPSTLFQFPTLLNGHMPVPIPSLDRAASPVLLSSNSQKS
# In short: as §1
# [10] = biological target: T7, FEV (Homo sapiens, UniProt Q99581 1-238); conditions: protein: recombinant; tags: N-terminal GST; dsDNA, one strand shown
# T7 sequence: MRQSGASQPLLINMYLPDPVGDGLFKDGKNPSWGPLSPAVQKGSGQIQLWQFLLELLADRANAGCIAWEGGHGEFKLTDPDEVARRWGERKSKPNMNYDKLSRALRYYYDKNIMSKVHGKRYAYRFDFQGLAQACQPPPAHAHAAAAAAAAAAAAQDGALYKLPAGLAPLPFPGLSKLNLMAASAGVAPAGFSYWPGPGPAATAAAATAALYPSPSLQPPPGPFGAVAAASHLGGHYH
# In short: as §1
# [11] = biological target: ETV5 (Homo sapiens, UniProt P41161 1-510); conditions: protein: recombinant; tags: N-terminal GST; dsDNA, one strand shown
# In short: as §1
# [12] = biological target: HSF1 (Homo sapiens, UniProt Q00613 1-529); conditions: protein: recombinant; tags: N-terminal GST; chain copies: 3; dsDNA, one strand shown
# In short: as §1
# [13] = biological target: T8, SPIC (Homo sapiens, UniProt Q8N5J4 1-248); conditions: protein: recombinant; tags: N-terminal GST; dsDNA, one strand shown
# T8 sequence: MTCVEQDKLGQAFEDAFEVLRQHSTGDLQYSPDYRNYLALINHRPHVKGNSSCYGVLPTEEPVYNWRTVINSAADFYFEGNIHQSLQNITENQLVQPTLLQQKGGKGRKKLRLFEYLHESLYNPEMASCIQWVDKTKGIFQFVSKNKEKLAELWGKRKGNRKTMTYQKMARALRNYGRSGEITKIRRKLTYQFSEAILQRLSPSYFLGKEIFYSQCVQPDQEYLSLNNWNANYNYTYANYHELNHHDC
# In short: as §1
# [14] = biological target: ELF4 (Homo sapiens, UniProt Q99607 1-663); conditions: protein: recombinant; tags: N-terminal GST; dsDNA, one strand shown
# In short: as §1
# [15] = biological target: T9, ELK4 (Homo sapiens, UniProt P28324-2 1-405); conditions: protein: recombinant; tags: N-terminal GST; dsDNA, one strand shown
# T9 sequence: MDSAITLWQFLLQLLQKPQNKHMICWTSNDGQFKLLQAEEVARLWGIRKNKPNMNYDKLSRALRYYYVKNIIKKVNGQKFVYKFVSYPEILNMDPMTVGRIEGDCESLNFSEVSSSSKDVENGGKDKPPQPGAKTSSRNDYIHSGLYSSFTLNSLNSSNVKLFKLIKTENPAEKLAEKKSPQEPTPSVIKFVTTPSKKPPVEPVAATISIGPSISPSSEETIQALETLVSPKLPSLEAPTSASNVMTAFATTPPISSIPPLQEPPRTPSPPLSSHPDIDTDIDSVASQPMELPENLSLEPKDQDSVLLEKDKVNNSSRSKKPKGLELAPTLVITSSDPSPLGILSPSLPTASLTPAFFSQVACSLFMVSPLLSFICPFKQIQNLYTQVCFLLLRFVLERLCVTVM
# In short: as §1
# [16] = biological target: T10, ETV2 (Homo sapiens, UniProt O00321 1-342); conditions: protein: recombinant; tags: N-terminal GST; dsDNA, one strand shown
# T10 sequence: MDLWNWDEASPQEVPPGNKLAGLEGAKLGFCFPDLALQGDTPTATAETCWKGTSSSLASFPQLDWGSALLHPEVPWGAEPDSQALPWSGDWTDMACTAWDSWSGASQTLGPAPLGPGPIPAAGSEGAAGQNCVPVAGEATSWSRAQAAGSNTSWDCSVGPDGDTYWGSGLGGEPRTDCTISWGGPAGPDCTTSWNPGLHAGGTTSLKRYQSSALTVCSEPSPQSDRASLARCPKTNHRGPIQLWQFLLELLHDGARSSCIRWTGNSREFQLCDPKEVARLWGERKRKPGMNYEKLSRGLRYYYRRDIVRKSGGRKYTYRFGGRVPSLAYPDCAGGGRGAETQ
# In short: as §1
# [17] = biological target: T11, ELF3 (Homo sapiens, UniProt P78545 1-371); conditions: protein: recombinant; tags: N-terminal GST; dsDNA, one strand shown
# T11 sequence: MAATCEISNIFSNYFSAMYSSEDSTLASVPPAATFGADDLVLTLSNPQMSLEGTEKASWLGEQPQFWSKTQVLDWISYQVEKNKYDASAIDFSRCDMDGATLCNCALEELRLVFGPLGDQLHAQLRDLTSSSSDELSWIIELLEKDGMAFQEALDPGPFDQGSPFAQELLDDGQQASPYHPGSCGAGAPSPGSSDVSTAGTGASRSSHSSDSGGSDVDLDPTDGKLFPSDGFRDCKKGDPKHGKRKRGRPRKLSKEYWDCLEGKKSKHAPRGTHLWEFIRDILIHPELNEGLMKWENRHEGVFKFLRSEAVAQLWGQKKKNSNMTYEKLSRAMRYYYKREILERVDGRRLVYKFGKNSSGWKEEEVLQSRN
# In short: as §1
# [18] = biological target: ETV1 (Homo sapiens, UniProt P50549 1-477); conditions: protein: recombinant; tags: N-terminal GST; dsDNA, one strand shown
# In short: as §1
# ETV1, sequence (P50549 whole entry): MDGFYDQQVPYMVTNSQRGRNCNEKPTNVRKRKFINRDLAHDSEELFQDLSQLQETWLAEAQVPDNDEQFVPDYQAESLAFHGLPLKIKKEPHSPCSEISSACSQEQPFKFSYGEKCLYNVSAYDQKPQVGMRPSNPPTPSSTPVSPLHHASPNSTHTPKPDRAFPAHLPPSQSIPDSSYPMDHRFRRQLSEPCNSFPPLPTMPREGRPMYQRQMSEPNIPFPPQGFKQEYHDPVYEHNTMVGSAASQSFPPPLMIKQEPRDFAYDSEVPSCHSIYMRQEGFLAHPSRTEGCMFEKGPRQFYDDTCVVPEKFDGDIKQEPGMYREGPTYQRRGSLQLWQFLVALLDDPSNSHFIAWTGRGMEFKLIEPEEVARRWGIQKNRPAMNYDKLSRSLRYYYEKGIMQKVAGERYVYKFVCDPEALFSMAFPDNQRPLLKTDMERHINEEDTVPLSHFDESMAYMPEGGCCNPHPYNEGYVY
# SPIB, sequence (Q01892 whole entry): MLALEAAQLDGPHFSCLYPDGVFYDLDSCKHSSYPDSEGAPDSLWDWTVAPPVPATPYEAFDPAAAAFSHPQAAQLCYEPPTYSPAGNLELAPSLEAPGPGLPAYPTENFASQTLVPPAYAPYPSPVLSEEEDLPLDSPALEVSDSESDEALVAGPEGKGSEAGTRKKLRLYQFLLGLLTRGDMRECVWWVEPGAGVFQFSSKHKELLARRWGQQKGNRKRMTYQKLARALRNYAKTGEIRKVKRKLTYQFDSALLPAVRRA
# ELF4, sequence (Q99607 whole entry): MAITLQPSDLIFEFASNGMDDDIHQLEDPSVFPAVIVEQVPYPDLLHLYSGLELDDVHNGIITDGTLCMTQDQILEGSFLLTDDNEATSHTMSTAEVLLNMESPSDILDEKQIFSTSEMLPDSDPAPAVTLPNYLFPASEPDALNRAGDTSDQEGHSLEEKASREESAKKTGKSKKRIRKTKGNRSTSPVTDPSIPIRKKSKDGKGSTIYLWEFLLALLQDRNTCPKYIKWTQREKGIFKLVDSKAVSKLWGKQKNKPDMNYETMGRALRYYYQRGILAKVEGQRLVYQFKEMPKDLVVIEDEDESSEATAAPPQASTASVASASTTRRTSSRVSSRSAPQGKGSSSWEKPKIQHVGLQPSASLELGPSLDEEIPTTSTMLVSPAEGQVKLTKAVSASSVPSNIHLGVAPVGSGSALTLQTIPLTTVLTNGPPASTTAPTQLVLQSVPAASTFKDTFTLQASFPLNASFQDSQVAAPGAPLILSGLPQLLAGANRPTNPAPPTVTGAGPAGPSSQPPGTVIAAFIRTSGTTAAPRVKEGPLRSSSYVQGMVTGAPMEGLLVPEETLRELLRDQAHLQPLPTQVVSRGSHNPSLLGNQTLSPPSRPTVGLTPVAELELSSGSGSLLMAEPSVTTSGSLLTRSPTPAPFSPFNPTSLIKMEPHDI
# HSF1, sequence (Q00613 whole entry): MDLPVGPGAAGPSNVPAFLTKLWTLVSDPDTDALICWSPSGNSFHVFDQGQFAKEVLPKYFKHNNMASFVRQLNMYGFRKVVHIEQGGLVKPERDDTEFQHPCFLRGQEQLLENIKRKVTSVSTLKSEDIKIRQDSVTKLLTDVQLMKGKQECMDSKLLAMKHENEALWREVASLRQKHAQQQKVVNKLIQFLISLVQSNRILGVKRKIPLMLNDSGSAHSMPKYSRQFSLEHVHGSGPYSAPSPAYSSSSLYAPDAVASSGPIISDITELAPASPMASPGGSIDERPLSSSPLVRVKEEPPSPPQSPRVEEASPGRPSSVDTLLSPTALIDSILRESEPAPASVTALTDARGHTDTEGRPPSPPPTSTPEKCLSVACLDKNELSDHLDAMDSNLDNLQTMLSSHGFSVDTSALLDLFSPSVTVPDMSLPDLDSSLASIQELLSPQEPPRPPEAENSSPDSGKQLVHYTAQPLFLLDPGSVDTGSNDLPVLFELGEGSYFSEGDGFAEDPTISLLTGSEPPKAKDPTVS
# ELF1, sequence (P32519 whole entry): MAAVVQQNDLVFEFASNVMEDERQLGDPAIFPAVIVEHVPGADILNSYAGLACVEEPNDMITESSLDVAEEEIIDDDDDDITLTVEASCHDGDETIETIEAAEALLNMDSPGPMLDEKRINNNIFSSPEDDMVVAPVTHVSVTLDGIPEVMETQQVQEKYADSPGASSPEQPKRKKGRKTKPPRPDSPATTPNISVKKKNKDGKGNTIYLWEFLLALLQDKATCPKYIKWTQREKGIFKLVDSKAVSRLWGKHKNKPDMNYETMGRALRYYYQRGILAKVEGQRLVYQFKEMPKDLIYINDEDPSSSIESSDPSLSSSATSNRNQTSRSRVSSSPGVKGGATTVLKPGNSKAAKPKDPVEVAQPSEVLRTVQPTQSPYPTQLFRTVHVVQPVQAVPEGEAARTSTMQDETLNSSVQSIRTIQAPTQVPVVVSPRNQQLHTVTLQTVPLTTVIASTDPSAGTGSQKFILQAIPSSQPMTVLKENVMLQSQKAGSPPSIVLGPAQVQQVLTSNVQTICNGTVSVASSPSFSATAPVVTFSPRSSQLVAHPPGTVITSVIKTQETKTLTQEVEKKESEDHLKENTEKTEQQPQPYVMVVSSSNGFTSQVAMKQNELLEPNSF
# ETV5, sequence (P41161 whole entry): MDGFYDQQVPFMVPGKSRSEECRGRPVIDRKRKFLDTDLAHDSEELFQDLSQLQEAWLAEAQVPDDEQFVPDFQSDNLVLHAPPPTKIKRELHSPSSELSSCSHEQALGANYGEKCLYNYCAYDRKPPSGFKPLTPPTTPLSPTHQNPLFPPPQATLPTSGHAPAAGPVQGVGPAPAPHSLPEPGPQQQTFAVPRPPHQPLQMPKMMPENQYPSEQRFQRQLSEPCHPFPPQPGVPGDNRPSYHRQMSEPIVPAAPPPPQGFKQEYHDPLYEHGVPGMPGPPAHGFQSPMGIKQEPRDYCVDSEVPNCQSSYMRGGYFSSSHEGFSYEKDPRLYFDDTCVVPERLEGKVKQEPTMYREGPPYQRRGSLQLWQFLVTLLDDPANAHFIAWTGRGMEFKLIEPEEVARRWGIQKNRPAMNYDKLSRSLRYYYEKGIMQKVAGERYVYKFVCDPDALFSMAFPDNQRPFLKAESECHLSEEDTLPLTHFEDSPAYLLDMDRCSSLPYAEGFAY
sequence,measurement,setting,value
GGATCC,binding signal,[1],"1.15 fold enrichment (6-mer frequency, TF over GST control)"
same,binding signal,[2],"1.13 fold enrichment (6-mer frequency, TF over GST control)"
same,binding signal,[3],"1.18 fold enrichment (6-mer frequency, TF over GST control)"
same,binding signal,[4],"1.25 fold enrichment (6-mer frequency, TF over GST control)"
same,binding signal,[5],"1.18 fold enrichment (6-mer frequency, TF over GST control)"
same,binding signal,[6],"1.16 fold enrichment (6-mer frequency, TF over GST control)"
same,binding signal,[7],"1.06 fold enrichment (6-mer frequency, TF over GST control)"
same,binding signal,[8],"1.24 fold enrichment (6-mer frequency, TF over GST control)"
same,binding signal,[9],"1.07 fold enrichment (6-mer frequency, TF over GST control)"
same,binding signal,[10],"1.16 fold enrichment (6-mer frequency, TF over GST control)"
same,binding signal,[11],"1.17 fold enrichment (6-mer frequency, TF over GST control)"
same,binding signal,[12],"1.04 fold enrichment (6-mer frequency, TF over GST control)"
same,binding signal,[13],"1.13 fold enrichment (6-mer frequency, TF over GST control)"
same,binding signal,[14],"1.13 fold enrichment (6-mer frequency, TF over GST control)"
same,binding signal,[15],"1.05 fold enrichment (6-mer frequency, TF over GST control)"
same,binding signal,[16],"1.29 fold enrichment (6-mer frequency, TF over GST control)"
same,binding signal,[17],"1.29 fold enrichment (6-mer frequency, TF over GST control)"
same,binding signal,[18],"1.14 fold enrichment (6-mer frequency, TF over GST control)"

# From publication PMC7862700, “An all-to-all approach to the identification of sequence-specific readers for epigenetic DNA modifications on cytosine”
